# Assay results published in PMC5540273 (PLoS ONE, 2017).
# Assays:
# PIK4CB = test system: T1, PIK4CB
# T1 construct: gene PI4KB
# PKAC-beta = test system: T2, PKAC-beta
# T2 construct: gene PRKACB
# 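Note: kd values determined as follow-up on hits from a single-replicate KINOMEscan panel screen.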
smiles,measurement,setting,value
NS(=O)(=O)c1cccc(N/C=C2\C(=O)Nc3ccc(S(=O)(=O)Cc4c(Cl)cccc4Cl)cc32)c1 [GSK398099],Kd,PIK4CB,1.2 µM
CCc1ccc(-c2ccc3c(c2)-c2n[nH]cc2S(=O)(=O)N3C)cc1,Kd,PIKFYVE,> 10 µM
CS(=O)(=O)Cc1ccc(Nc2nccc(-c3c(-c4cccc(NC(=O)C5CCCCC5)c4)nn4ncccc34)n2)cc1 [GSK350559],Kd,PIP5K1C,> 10 µM
CN1c2ccc(-c3ccc(C(N)=O)cc3)cc2-c2[nH]ncc2S1(=O)=O,Kd,PIP5K1C,6.4 µM
O=C1NC(=O)C(c2ccc(Cl)cc2)=C1Nc1cccc(Cl)c1 [SB-317651],Kd,PKAC-beta,> 10 µM
CNC(=O)c1ccc(C)c(-n2c(C)cc(OCc3ccc(F)cc3F)c(Br)c2=O)c1,Kd,PRKCI,> 10 µM
